The campaign covered roughly 68,000 compounds. About 2,700 (4%) showed an effect of 50% or more. The sample as a whole holds a higher share of strong results than the screen did.

The test system of the experiment is Plasmodium berghei. Description: Screen against P. berghei liver stage (PbLuc), transformed with Luciferase, at 2uM. The format is functional, HepG2. The following applies: tested at 2 uM.
`CN(C)c1cccc(C(=O)Nc2cnn(Cc3ccncc3)c2)c1`: the INHIBITION was determined as -34.79%.
`CN(C)S(=O)(=O)N1C[C@H]2CC[C@@H](C1)N(Cc1cccc(C#N)c1)C2`: the INHIBITION is listed as -19.83%.
Next, `CCNC(=O)NCCCn1nc2ccccn2c1=O`: -53.4%; `c1ncn(CC2CN(Cc3nc(C4CC4)no3)CCO2)n1` (configuration not stated): 60.64%.
Next, `CCc1nnc2n1CCN(C(=O)c1cc3ccc(F)cc3nc1C)C2`: 54.85%.
Next, `CN(Cc1ccncc1)C1COC2(CCN(Cc3ccccn3)CC2)C1` (configuration not stated): 23.59%; `CC(C)(C)c1nc(NS(=O)(=O)c2ccc(F)cc2)no1`: -56.23%; `CCCc1[nH]n(C)c(=N)c1-c1ccc2c(c1)OCO2`: 5.92%.
As to `O=C(c1cccc(Cl)c1Cl)N1CCN(CC(O)Cn2cccn2)CC1` (configuration not stated), the INHIBITION turned out to be 65.3%.
With `CC(C)NC(=O)c1nnn(-c2cccc(C(F)(F)F)c2)c1C1CC1`, the INHIBITION was -66.52%.
`CNc1ncc(C(=O)N2CCOC(C(=O)NC3CCCC3)C2)cn1` (configuration not stated): the INHIBITION is on record as 8.75%.
Next, `CNS(=O)(=O)CCNC(=O)c1coc(COc2ccc(F)cc2)n1`: -38.4%.
Next, `CS(=O)(=O)Cc1ccc(Cl)c(NCc2noc(C3CC3)n2)c1`: -22.2%.
Next, `CCn1c(CC2CCN(C(=O)c3cc(C(C)C)n[nH]3)CC2)n[nH]c1=O`: 3.06%; `Cc1cccc(C(=O)N2CCO[C@H]3[C@H](OCCN(C)C)CC[C@@H]32)n1`: 19.98%; `OCCOCc1n[nH]c2c1CN(Cc1ccco1)C2`: 8.99%.
Consider `CC(C)CN1C(=O)CO[C@@H]2CN(C(=O)N(C)C)C[C@H]21`, for which the INHIBITION turned out to be -20.67%.
Next, `CCN(CCn1cccn1)Cc1nc(-c2ccc(F)cc2)oc1C`: -11.66%; `Cn1cc(N2CCC(NC(=O)c3c(F)cccc3F)C2=O)cn1` (configuration not stated): 31.98%; `CN(C)c1nc2c(c(N(C)C)n1)CCN(C(=O)CN1C[C@H]3CC[C@@H]1C3)C2`: -34.98%.
Next, `c1ccc(C2CCN(c3ncnc4c3CCNC4)CC2)cc1`: -3.14%; `COc1ccc(CN(C)Cn2cc(C)n(-c3cc(C)on3)c2=O)cc1`: 14.29%; `COCCn1/c(=N\C(=O)CN(C)S(C)(=O)=O)sc2cc(Cl)ccc21`: 52.05%.
Turning to `COCCn1cc(NC(=O)NCC(C)N2CCOCC2)cn1` (configuration not stated), the INHIBITION stood at 20.77%.
Next, `Cc1n[nH]c(C)c1NC(=O)CN1CCOC(Cn2cccn2)C1` (configuration not stated): 37.52%.
Next, `O=C1O[C@@H]2CN(c3ccccn3)C[C@@H]2N1CCCc1ccc(F)cc1`: 12.55%.
`CCCN1CCN(C(=O)c2cccc(C)n2)[C@H]2CS(=O)(=O)C[C@H]21`: the INHIBITION is reported as 6.84%.
On to `O=C(NCC1CC1)C1CN(C(=O)c2ccnnc2)CC12CCOCC2` (configuration not stated), for which the INHIBITION is listed as 59.59%.
Next, `Cc1cc(C)n(CC2CCCN2Cc2ncc(C(C)(C)C)o2)n1` (configuration not stated): -11.91%.
Next, `CN(Cc1cccnc1)C[C@@H]1OC[C@H]2CN(Cc3ccoc3)CC[C@H]21`: 55.7%; `O=C(NCC1(CO)CC1)c1ccccc1C(F)(F)F`: -41.99%; `COCCN1CCC(CNC(=O)C2(c3cccc(C)c3)CC2)CC1`: 3.9%.
Next, `CS(=O)(=O)NC[C@]12COC[C@H]1CN(CC1CCCC1)C2`: 13.65%.
With `Cc1cc(C)n(C2CN(CCc3ccccn3)C2)n1`, the INHIBITION is on record as -7.32%.
Next, `CN(C)C[C@@H]1CN(C(=O)c2cc(F)ccc2F)C[C@@H]1CO`: -0.3%.
`c1ccc(Cn2cc3c(n2)C(COCC2CC2)OCC3)nc1` (configuration not stated): the INHIBITION was 7.73%.
Take `COC(=O)c1sc(C(NC(=O)c2ccccc2)C2CC2)nc1C` (configuration not stated): the INHIBITION is reported as -13.12%.
Next, `COc1cccc(-c2noc(C3CCN(Cc4ccc(C)cc4)C3)n2)c1` (configuration not stated): 58.96%; `O=C(NCc1cc[nH]n1)N1CCN(c2ncccn2)CC1`: -23.42%; `Cc1ccc(S(=O)(=O)NC(=O)CCOCC(C)C)s1`: -13.12%.
Take `Cc1ccc(OC(C)CNC(=O)c2c[nH]nn2)cc1` (configuration not stated): the INHIBITION worked out at -9.5%.
Next, `O=C(NCCN1CCOC1=O)c1ccc2sccc2c1`: 61.27%; `CC(C)c1nc(CCn2cncn2)n(-c2ccc3c(c2)OCCO3)n1`: -39.01%.
Next, `Cc1ncc(S(C)(=O)=O)c(N(C)CCCc2cnn(C)c2)n1`: 13.95%; `Cc1cc(C)c2c(N(C)CC3COCCO3)ncnc2n1` (configuration not stated): 55.7%.
Consider `CS(=O)(=O)CCNC1CCCN(Cc2noc(C3CC3)n2)C1` (configuration not stated), for which the INHIBITION is given as 33.52%.
Next, `CN(C)C(=O)COCc1cncc2c1CCN(Cc1cnn(C)c1)C2`: 14.91%.
Consider `CCN1CC2(CC1=O)CN(C(C)=O)CCN(S(=O)(=O)CC)C2` (configuration not stated), for which the INHIBITION is -161.57%.
Next, `Cc1cc(C)n(CC(C)CNC(=O)NCc2c(C)cc(C)[nH]c2=O)n1` (configuration not stated): 10.14%; `COCc1nc2nc(O)c3c(n2n1)NC(=O)CC3c1ccc(SC)cc1` (configuration not stated): -19.97%.
Next, `COc1ccc(Cc2ncc3c(n2)CN(C(=O)CO)C3)cc1`: 6.39%; `CC(C)N1CCO[C@H]2CN(C(=O)Cc3cccs3)C[C@H]21`: 9.87%.
Next, `CCc1n[nH]c(C(=O)N2CCCC3(CN(C)C(=O)O3)C2)c1C` (configuration not stated): 51.9%; `O=C(NCc1cnc2n1CCN(CC1CCOCC1)C2)c1ccno1`: -14.52%; `Cc1cc(C(F)(F)F)n2nc(C3CCCN3C3CCSCC3)cc2n1` (configuration not stated): 36%.
As to `CC1(c2ccc(Br)cc2)CC(=O)N(CCC(N)=O)C1=O` (configuration not stated), the INHIBITION turned out to be -10%.
Regarding `COCc1nnc(C(=O)N2CCC(N3CCCCC3)CC2)o1`, the INHIBITION was determined as 57.89%.
Next, `Cc1cnc(C(=O)N2CC[C@H]3C[C@@H](c4nc(C)cs4)O[C@@H]3C2)cn1`: 5.85%.
For the compound `Cc1nccc(NCc2cncc3c2CCN(CC2CC2)C3)n1`, the INHIBITION was 25.86%.
Next, `Cc1nc(C2CCCN(C(=O)C3=NN(C(C)C)C(=O)CC3)C2)no1` (configuration not stated): 21.24%; `CC(=O)N(C)C1CCN(c2ncc3c(n2)CCN3c2ccccc2)C1` (configuration not stated): -13.72%; `O=C([C@@H]1CCCN1c1nccc(Nc2ccccc2)n1)N1CCCCC1`: -16.43%.
Next, `CN(C)c1nccc(N(C)C2CCCCC2)n1`: 38.67%.
Next, `Cc1cc(C(=O)NCC2OCCc3cn(CC4CC4)nc32)c(C)[nH]1` (configuration not stated): -28.58%; `CCN(CC)c1ncc(Cl)c(C(=O)NC2CCC(O)CC2)n1` (configuration not stated): -2.22%; `CCc1ccc(C(=O)N2CCCN(Cc3csc(CC)n3)CC2)o1`: 50.61%.
With `CN(C)C(CNCc1nc(-c2ccsc2)no1)c1cccs1` (configuration not stated), the INHIBITION amounted to 58.14%.
Next, `Cc1noc(C)c1CCC(=O)N1CCCC(n2ccnc2C)C1` (configuration not stated): 11.18%; `CC(C)c1ccc(CN2CCC3(CCCN(c4nncs4)C3)C2)cc1` (configuration not stated): 5.52%; `Cc1noc(C)c1CN1CC2(CCCCN2c2cncnc2)CC1=O` (configuration not stated): 50.32%.
Next, `CNC(=O)C1(C)CN(S(=O)(=O)c2cccc(OC)c2)CCO1` (configuration not stated): -4.78%.
Next, `COC(=O)C(CCSC)NC(=O)Cc1c(C)nn(-c2ccccc2)c1C` (configuration not stated): -60.22%; `CC(=O)NCCCSC1CCN(c2c(F)cccc2F)C1=O` (configuration not stated): 41.07%; `CC(Cn1cccn1)n1cnc2ccc(F)cc2c1=O` (configuration not stated): 32.71%.
As to `C[C@@H]1CN(CC(C)(C)N2CCCCC2)C[C@@]1(O)C1CC1`, the INHIBITION was determined as 51.31%.
Regarding `CCCN1CCCC1Cn1nc(C)cc1C` (configuration not stated), the INHIBITION stood at 60.23%.
`Cc1cc(C)c(CNC(=O)NCC2Cc3ccccc32)c(=O)[nH]1` (configuration not stated): the INHIBITION is 45.16%.
Next, `Cc1cnn(CCNCc2nc(-c3ccccc3Cl)no2)c1`: 73.05%.
Next, `COc1ccc(C2CCN(Cc3cscn3)CC2)cc1`: 56.84%; `O=C(CCc1cccs1)Nc1ccnn1C1CCS(=O)(=O)C1` (configuration not stated): -28.15%.
Next, `COc1ccc2c(c1)CCN2Cc1nc2c(cnn2C)c(=O)[nH]1`: 52.17%.
For `Cc1ncsc1-c1nnc(C2CCN(Cc3cccc(F)c3F)CC2)o1`, the INHIBITION came to 35.56%.
Consider `Cc1ccc(CN(CCCn2ccnc2)Cc2cccs2)s1`, for which the INHIBITION stood at 32.53%.
Next, `CCCN1CCC(N2CCN(c3cccc(C)n3)CC2)CC1`: 36.24%; `O=C(NCC1CCC2(CCNCC2)O1)C1CC1` (configuration not stated): 24.36%.
Next, `COc1cccc(N2CC3(CCN(c4ccncn4)C3)CC2=O)c1` (configuration not stated): 13.38%.
Next, `CC1CN(CC(=O)N2CCOCC2)CCN1Cc1nccn1C` (configuration not stated): 66.27%; `CCN1CCCC1CN(Cc1ccon1)CC1CCN(CCOC)CC1` (configuration not stated): 55.66%; `CCN(Cc1cccc(-c2ccncc2)c1)S(N)(=O)=O`: 20.14%.
As to `CC(=O)NC1CCCN(C(=O)NCc2cc[nH]n2)C1` (configuration not stated), the INHIBITION came out at 45.83%.
Next, `Cc1cc(C)n2ncc(CN3CCC(n4cc(CCO)nn4)CC3)c2n1`: 31.51%; `COc1cccc(N2CCN(C(=O)C(C)Oc3ccccc3)CC2=O)c1` (configuration not stated): 24.28%; `Cc1cc(C(=O)NC(C)Cc2cccc(Cl)c2)n(C)n1` (configuration not stated): -16.65%.
For `CNC(=O)c1cccnc1NCCOc1ccccc1`, the INHIBITION was -1.89%.
Next, `CCNC(=O)N(C)Cc1ccc(SC)c(OC)c1`: -53.99%.
Next, `CN1CCN(C(=O)C2CCN(c3cccnn3)C2)CC1` (configuration not stated): 33.64%.
Regarding `C=C(C)COc1cccc(C(=O)N(C)C(C)c2ccncn2)c1` (configuration not stated), the INHIBITION is 18.88%.
As to `CCCS(=O)(=O)N1CCC2(CCC(=O)N(Cc3ccccc3)C2)CC1`, the INHIBITION was 57.91%.
Next, `Cc1ccc(-c2nc(C3CCN(C(=O)c4ccnn4C)CC3)no2)cn1`: 10.65%; `Cc1cccnc1CN1CCOC(Cc2cccc3ccccc23)C1` (configuration not stated): 31.05%.
As for `COCCOc1ncccc1C(=O)N1CCCCC1c1nccs1` (configuration not stated), the INHIBITION amounted to -10.05%.
Next, `COc1ncccc1CNCc1c(C)nn(C)c1N1CCOCC1`: 40.24%.
